From PubChem BioAssay
Active and inactive are the calls of the source.

Tests used:
[1] = tested on: PRMT1 (protein arginine N-methyltransferase 1); assay: small molecules binding arginine methyltransferase PRMT1 – biochemical, small-molecule microarray, 635 nm fluorescence, primary screen (AID 1088); conditions: higher = more signal;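 note: binding of Prmt1 protein to compounds spotted on small-molecule microarray slides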
[2] = growth effects on S. cerevisiae YJM789 – YJM789 clinical isolate, OD600, 24 h, basal, primary screen (AID 1089); conditions: higher = more signal, called active from +8 up or from −8 down;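 note: growth of clinical yeast isolate S. cerevisiae YJM 789 seeded 1000 cells per well; test concentration not given here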
[3] = S. pombe growth modifiers, basal conditions – strain 972, OD600, 24 h, no modulator, primary screen (AID 1090);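 note: basal condition with compound alone and no growth modifier present; test concentration not given here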; conditions: S. pombe 972 growth, higher = more signal, called active from +8 up or from −8 down
[4] = budding yeast growth modifiers under rapamycin – strain BY4716, OD600, 96 h, primary screen (AID 1091); note: test concentration not given here; conditions: S. cerevisiae BY4716 + rapamycin, higher = more signal, called active from +8 up or from −8 down
[5] = molecular target: Torsin-1A-interacting protein 2 (Homo sapiens) (UniProt Q8NFQ8); assay: small molecules binding lysate-expressed LULL1 – cell lysate, human LULL1 lysate, 635/667 nm fluorescence, primary screen (AID 1092); conditions: small-molecule microarray, hLULL1 lysate binding, 635 nm fluorescence; higher = more signal;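 note: probe is lysate of COS7 cells overexpressing human LULL1; score merges per-feature 667 nm fluorescence with signal-to-noise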
Torsin-1A-interacting protein 2 (Homo sapiens), sequence (Q8NFQ8 whole entry, looked up): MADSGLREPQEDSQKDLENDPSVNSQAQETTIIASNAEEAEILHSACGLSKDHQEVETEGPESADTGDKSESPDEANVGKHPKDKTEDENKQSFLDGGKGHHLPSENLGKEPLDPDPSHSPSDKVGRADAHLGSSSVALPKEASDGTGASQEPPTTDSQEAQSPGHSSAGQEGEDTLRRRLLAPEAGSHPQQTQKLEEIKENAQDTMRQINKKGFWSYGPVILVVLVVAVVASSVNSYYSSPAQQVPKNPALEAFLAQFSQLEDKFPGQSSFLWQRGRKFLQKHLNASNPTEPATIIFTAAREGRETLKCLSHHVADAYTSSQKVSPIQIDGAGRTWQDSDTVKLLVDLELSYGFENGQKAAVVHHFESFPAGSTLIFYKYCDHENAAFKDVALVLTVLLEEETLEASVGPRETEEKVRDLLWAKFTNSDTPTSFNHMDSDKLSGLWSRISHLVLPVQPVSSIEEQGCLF

[6] = optical density change of DRC41 E. coli – strain DRC41, OD650, 24 h, E. coli filamentation project, primary screen (AID 1093);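 note: MC1000 strain lacking acrAB efflux and sulA so SOS filamentation is blocked; test concentration not given here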; conditions: E. coli DRC41 growth, higher = more signal, called active from +8 up or from −8 down
[7] = probe aLefty2 binding to arrayed compounds – biochemical, biotinylated probe, 635/667 nm fluorescence, primary screen (AID 1094); conditions: small-molecule microarray, higher = more signal;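 note: score merges spot fluorescence near 667 nm with spot signal-to-noise ratio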
[8] = tested on: Noggin (protein binding on small-molecule microarray); assay: small molecules binding Noggin protein – biochemical, 635/667 nm fluorescence, primary screen (AID 1095); conditions: 635 nm fluorescence, higher = more signal;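 note: score merges 667 nm feature fluorescence with signal to noise over triplicate slides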
[9] = molecular target: Neurogenic locus notch homolog protein 3 (Homo sapiens) (UniProt Q9UM47); assay: small molecules binding NOTCH3 protein – biochemical, 635/667 nm fluorescence, primary screen (AID 1096); conditions: small-molecule microarray, 635 nm fluorescence, higher = more signal
Neurogenic locus notch homolog protein 3 (Homo sapiens), sequence (Q9UM47 whole entry, looked up): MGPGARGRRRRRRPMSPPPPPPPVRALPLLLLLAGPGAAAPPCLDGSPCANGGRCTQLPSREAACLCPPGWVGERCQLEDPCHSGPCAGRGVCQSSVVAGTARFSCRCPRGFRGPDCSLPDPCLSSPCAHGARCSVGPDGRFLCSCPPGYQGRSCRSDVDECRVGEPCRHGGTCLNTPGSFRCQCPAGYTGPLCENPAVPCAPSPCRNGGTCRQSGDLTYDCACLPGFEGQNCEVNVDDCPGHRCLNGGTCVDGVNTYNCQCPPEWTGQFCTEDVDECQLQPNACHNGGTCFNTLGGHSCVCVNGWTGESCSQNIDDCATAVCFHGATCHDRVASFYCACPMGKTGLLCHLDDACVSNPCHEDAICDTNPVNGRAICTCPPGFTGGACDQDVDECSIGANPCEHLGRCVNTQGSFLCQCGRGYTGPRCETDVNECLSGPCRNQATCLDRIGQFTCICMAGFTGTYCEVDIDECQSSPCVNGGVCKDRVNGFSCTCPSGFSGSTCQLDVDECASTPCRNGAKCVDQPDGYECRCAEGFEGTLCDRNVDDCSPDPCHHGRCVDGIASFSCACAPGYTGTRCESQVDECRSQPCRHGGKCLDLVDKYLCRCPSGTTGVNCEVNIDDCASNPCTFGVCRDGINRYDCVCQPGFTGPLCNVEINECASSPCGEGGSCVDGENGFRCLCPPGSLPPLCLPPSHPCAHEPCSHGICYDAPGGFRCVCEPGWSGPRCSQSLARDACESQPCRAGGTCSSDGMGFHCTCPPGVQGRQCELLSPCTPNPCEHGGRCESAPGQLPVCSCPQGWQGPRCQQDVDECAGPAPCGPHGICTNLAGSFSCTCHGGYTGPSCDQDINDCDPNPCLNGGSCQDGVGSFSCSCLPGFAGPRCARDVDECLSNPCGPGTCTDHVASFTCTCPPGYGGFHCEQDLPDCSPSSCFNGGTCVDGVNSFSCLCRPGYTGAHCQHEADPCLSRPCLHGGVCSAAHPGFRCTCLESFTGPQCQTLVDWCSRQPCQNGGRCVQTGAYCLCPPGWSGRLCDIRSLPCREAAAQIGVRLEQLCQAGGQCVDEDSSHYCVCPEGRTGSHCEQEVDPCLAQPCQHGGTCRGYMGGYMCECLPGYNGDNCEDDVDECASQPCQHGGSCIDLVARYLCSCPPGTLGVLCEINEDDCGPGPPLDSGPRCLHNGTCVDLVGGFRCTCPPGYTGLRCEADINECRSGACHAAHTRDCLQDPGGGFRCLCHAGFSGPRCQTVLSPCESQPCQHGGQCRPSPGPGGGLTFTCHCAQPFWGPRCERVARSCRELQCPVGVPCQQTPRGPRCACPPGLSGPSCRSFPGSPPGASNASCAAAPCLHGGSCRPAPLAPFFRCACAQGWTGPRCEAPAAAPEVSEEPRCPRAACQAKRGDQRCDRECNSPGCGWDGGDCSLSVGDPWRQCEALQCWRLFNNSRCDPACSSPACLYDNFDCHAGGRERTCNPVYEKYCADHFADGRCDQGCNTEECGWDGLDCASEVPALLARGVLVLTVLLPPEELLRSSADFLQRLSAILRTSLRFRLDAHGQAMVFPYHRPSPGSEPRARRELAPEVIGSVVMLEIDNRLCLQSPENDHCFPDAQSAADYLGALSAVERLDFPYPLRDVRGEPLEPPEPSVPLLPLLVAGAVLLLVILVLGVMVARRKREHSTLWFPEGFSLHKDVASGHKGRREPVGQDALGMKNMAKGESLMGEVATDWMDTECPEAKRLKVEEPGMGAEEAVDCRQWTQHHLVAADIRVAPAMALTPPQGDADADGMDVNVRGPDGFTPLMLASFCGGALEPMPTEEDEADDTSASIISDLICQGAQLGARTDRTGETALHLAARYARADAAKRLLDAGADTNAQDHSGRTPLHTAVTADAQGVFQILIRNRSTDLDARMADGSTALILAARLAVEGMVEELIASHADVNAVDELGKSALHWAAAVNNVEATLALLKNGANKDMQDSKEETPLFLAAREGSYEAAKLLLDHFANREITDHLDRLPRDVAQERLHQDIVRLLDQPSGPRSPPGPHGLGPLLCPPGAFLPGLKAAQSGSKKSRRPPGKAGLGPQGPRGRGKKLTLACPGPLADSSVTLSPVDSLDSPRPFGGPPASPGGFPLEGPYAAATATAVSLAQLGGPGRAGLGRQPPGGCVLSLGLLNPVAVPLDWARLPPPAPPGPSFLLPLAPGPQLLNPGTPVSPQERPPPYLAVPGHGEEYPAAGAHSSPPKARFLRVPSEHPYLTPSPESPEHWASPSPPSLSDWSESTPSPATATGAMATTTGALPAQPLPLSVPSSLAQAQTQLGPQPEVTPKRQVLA

[10] = probe aEGFR binding to arrayed compounds – biochemical, biotinylated probe, 635/667 nm fluorescence, primary screen (AID 1097); conditions: small-molecule microarray, higher = more signal;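 note: probe is a biotinylated anti-EGFR antibody binding compounds printed on slides; score combines fluorescence near 667 nm and signal to noise of each spot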
[11] = tested on: Plasmodium falciparum Sir2 (PF13_0152, Sir2A); assay: Plasmodium falciparum Sir2A binding compounds – biochemical, small-molecule microarray, 635 nm fluorescence, primary screen (AID 1098); conditions: fluorescence 635 nm, higher = more signal;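 note: score merges spot fluorescence intensity with its signal-to-noise ratio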
[12] = probe aDKK1 binding to arrayed compounds – biochemical, biotinylated probe, 635/667 nm fluorescence, primary screen (AID 1099); conditions: small-molecule microarray, higher = more signal;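 note: score merges 667nm spot fluorescence with signal to noise across triplicate slides; reference of the scale not given here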
[13] = probe aCHRDL2 binding to arrayed compounds – biochemical, biotinylated probe, 635/667 nm fluorescence, primary screen (AID 1100); conditions: small-molecule microarray, higher = more signal
[14] = change in splice reporter luminescence, either direction, cell-based, HEK293, spliceosome inhibition project, primary screen (AID 1101); conditions: HEK293 splicing luciferase reporter, 24 h, higher = more signal, called active from +8 up or from −8 down;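 note: HEK293 cells carrying a splicing-competent luciferase reporter gene; test concentration not given here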
[15] = molecular target: Fibroblast growth factor 10 (Homo sapiens) (UniProt O15520); assay: compounds binding fibroblast growth factor 10 – biochemical, small-molecule microarray, 635 nm fluorescence, primary screen (AID 1102); conditions: FGF10 binding, fluorescence 635 nm, higher = more signal
Fibroblast growth factor 10 (Homo sapiens), sequence (O15520 whole entry, looked up): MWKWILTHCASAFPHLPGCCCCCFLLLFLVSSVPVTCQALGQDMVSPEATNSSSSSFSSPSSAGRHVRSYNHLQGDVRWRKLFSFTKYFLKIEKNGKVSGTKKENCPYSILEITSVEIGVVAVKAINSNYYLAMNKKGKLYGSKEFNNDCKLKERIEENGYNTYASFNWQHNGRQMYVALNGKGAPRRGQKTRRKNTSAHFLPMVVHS

[16] = tested on: glycogen synthase kinase-3 (GSK3A per assay name; protocol says GSK3B); assay: compounds binding glycogen synthase kinase-3 – biochemical, small-molecule microarray, 635 nm fluorescence, GSK3A, primary screen (AID 1103); conditions: fluorescence 635 nm, higher = more signal; note: the record names both GSK3A and GSK3B
[17] = molecular target: Epidermal growth factor receptor (Homo sapiens) (UniProt P00533); assay: compounds binding epidermal growth factor receptor – biochemical, small-molecule microarray, 635 nm fluorescence, primary screen (AID 1104); conditions: EGFR binding, higher = more signal;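 note: score merges 667 nm emission intensity with spot signal to noise over triplicate slides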
Epidermal growth factor receptor (Homo sapiens), sequence (P00533 whole entry, looked up): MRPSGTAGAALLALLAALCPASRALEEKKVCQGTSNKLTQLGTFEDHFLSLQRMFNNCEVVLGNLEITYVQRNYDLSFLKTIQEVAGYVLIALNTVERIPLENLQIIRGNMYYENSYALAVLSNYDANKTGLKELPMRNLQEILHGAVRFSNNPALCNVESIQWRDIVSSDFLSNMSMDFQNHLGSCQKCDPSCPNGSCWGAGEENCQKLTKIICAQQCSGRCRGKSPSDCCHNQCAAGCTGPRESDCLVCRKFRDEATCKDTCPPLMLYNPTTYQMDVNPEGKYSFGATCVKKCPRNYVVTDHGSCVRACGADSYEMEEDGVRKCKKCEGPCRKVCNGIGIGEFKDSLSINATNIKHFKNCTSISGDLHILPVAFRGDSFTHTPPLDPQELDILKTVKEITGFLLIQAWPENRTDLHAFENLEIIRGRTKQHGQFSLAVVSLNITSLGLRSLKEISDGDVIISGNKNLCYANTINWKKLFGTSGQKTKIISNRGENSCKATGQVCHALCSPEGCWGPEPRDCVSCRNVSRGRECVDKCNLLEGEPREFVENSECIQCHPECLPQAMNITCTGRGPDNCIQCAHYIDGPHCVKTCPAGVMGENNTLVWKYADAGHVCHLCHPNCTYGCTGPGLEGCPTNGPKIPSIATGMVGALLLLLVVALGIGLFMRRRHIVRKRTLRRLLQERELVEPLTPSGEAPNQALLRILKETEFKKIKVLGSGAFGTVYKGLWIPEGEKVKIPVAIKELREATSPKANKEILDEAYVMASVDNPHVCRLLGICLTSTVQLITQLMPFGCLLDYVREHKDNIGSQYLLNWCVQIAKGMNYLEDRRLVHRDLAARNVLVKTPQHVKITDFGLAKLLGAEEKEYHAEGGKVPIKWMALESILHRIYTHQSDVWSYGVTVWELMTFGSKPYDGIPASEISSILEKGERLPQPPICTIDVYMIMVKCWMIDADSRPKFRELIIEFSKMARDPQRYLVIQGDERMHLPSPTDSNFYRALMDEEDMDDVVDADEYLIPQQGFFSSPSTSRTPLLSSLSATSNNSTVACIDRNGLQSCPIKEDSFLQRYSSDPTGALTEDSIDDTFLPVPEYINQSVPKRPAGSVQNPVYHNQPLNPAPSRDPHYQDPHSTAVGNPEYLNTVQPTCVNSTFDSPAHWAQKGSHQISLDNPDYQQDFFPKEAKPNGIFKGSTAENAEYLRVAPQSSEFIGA

[18] = molecular target: Follistatin-related protein 3 (Homo sapiens) (UniProt O95633); assay: compounds binding follistatin-related protein 3 – biochemical, small-molecule microarray, 635 nm fluorescence, primary screen (AID 1105); conditions: FSTL3 binding, higher = more signal;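 note: score merges emission near 667 nm and signal to noise per printed spot across three slides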
Follistatin-related protein 3 (Homo sapiens), sequence (O95633 whole entry, looked up): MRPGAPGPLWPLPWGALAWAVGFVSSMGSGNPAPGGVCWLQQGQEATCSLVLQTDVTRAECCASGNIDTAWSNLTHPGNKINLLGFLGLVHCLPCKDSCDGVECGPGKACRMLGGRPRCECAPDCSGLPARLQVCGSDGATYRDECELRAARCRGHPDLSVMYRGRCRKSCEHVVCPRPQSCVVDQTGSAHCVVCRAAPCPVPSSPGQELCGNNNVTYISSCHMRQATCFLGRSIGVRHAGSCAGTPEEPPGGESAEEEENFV

[19] = molecular target: Dickkopf-related protein 1 (Homo sapiens) (UniProt O94907); assay: small molecules binding DKK1 protein – biochemical, small-molecule microarray, 635 nm fluorescence scan, primary screen (AID 1106); conditions: higher = more signal;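 note: score merges emission near 667 nm with signal to noise over three replicate slides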
Dickkopf-related protein 1 (Homo sapiens), sequence (O94907 whole entry, looked up): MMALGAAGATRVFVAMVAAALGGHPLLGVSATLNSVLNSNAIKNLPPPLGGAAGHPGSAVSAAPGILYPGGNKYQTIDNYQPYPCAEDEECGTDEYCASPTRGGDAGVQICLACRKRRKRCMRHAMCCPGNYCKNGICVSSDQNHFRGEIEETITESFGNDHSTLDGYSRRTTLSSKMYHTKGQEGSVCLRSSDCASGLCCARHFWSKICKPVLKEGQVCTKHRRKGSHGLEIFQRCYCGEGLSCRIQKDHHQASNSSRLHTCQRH

[20] = tested on: Inhibin beta A chain (activin A); assay: small molecules binding activin A – biochemical, small-molecule microarray, 635 nm fluorescence scan, primary screen (AID 1107); conditions: INHBA, higher = more signal;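 note: mouse activin A protein probed at 4.33 µg/mL on printed slides; score merges bound-protein fluorescence near 667 nm with spot signal-to-noise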

Compound | composite z-score [1] | z-score [2] | z-score [3] | z-score [4] | composite z-score [5] | z-score [6] | composite z-score [7] | composite z-score [8] | composite z-score [9] | composite z-score [10] | composite z-score [11] | composite z-score [12] | composite z-score [13] | z-score [14] | composite z-score [15] | composite z-score [16] | composite z-score [17] | composite z-score [18] | composite z-score [19] | composite z-score [20]
CCCC[C@@H](O)C1=C(COc2ccccc2)C[C@H]2C(=O)N(Cc3ccccc3)C(=O)[C@H]2[C@H]1CO | 0.287 | 0.298 (inactive) | -0.336 (inactive) | 0.361 (inactive) | 0.492 | 0.672 (inactive) | -0.0907 | 0.517 | 0.323 | -0.0828 | 0.146 | -0.302 | -0.195 | -0.249 (inactive) | 0.574 | -0.0802 | 0.357 | 0.78 | 0.638 | 0.526
O=C1O[C@@H](c2ccccc2)[C@@H](c2ccccc2)N2[C@@H](c3ccc(O)cc3)[C@]3(C(=O)Nc4ccc(C#CCCO)cc43)[C@@H](C(=O)N3CCN(c4ncccn4)CC3)[C@H]12 | 1.54 | 2.72 (inactive) | 2 (inactive) | 6.45 (inactive) | 1.04 | 2.07 (inactive) | -0.698 | 1.74 | 1.09 | -0.257 | 1.64 | -1.25 | -1.14 | -0.116 (inactive) | 1.4 | 1.29 | 0.103 | 0.89 | -0.0103 | -0.0153
C=CC[C@]1(C(=O)N2CCCCC2)N=C(c2ccc(OCCCO)cc2)O[C@H]1c1ccccc1CN=[N+]=[N-] | 1.54 | -1.66 (inactive) | -0.442 (inactive) | -0.837 (inactive) | 3.19 | 0.937 (inactive) | -0.013 | 0.562 | 1.08 | -0.0512 | 1.21 | 0.258 | 0.622 | -0.234 (inactive) | 1.21 | 1.31 | 0.128 | 0.922 | 0.263 | 0.851
CCCCCCc1nc(Cc2cc(OC)c(OC)c(OC)c2)cc2c1[Si](C(C)C)(C(C)C)OC2 | -0.114 | 0.654 (inactive) | -0.0595 (inactive) | 0.0907 (inactive) | -0.233 | -0.527 (inactive) | -0.0985 | 0.158 | -0.0693 | -0.232 | 0.209 | -0.227 | -0.623 | -0.393 (inactive) | 0.124 | -0.195 | 0.192 | 0.494 | 0.5 | 0.881
CCCCC(CC)C(O)C1C=CC2C(=O)N(c3ccccc3)C(=O)C2N1Nc1ccc(C#N)cc1 (stereo not given) | 1.54 | 0.491 (inactive) | 0.221 (inactive) | 1.85 (inactive) | 3.14 | 0.0307 (inactive) | 0.555 | 0.208 | 1.04 | 0.338 | 0.976 | 1.33 | 0.813 | 0.037 (inactive) | 1.11 | 1.32 | 0.217 | 1.28 | 0.0492 | 0.783
COc1cc2c(cc1O)C(c1ccc(CN3CCCC3)cc1)N(Cc1cc3c(cc1Br)OCO3)CC2 (stereo not given) | -0.137 | -0.312 (inactive) | -6.22 (inactive) | -1.83 (inactive) | 0.502 | -3.03 (inactive) | -0.0576 | -0.244 | 0.313 | -0.176 | -0.115 | -0.106 | -0.097 | 0.373 (inactive) | 0.41 | -0.237 | -0.186 | 0.583 | -0.367 | 0.992
[N-]=[N+]=Nc1ccccc1C[C@]1(C(=O)NCCN2CCOCC2)COC(c2ccc(OCCCO)cc2)=N1 | 1.29 | -0.877 (inactive) | -2.27 (inactive) | -1.46 (inactive) | 3.03 | 2.56 (inactive) | 0.194 | 0.0424 | 0.0221 | 0.0433 | 1.01 | 0.424 | 0.909 | -0.388 (inactive) | 0.318 | 1.3 | -0.408 | -0.264 | 0.234 | 0.472
O=c1cccc(-c2ccc([N+](=O)[O-])cc2)o1 | 1.03 | -0.778 (inactive) | 1.25 (inactive) | -0.495 (inactive) | 0.706 | 0.188 (inactive) | -0.139 | 1.17 | 0.375 | -0.0644 | -0.632 | -0.0855 | -0.512 | -1.49 (inactive) | 0.274 | 0.959 | 0.574 | 0.534 | 0.0662 | 1.22
CCCC=C(CCC)[C@@H](NP(=O)(c1ccccc1)c1ccccc1)c1ccc(-c2ccccc2)cc1 | 1.54 | 1.09 (inactive) | 2.34 (inactive) | 1.84 (inactive) | 3.11 | -0.932 (inactive) | 0.123 | 0.649 | 1.12 | 0.0825 | 0.517 | 0.719 | 0.581 | -2.98 (inactive) | 1.11 | 1.27 | 0.183 | 1.18 | -0.0014 | 0.479
C=C(/C(=C/C[C@H](OC(=O)c1ccncc1)c1ccc(CO)o1)c1cnc2ccccc2c1)C(C)C | 1.52 | 1.22 (inactive) | -1.67 (inactive) | 0.433 (inactive) | 0.947 | -0.358 (inactive) | 0.0249 | 0.963 | 1.05 | 0.523 | 0.614 | -0.173 | -0.304 | 0.984 (inactive) | 1.41 | 1.16 | 0.932 | 1.46 | 0.791 | 1.81
